# PubChem BioAssay (NCATS)
# Where “and” joins values, the source holds several entries; their conditions need not be identical. Identical values can stand only once. Records with an inconclusive call do not appear. A number with no mark means an inactive call. Calls of active or inactive are those of the source. The call rests on the fitted dose curve; in most records, active means well fitted cell-killing curve with a large enough effect; inconclusive means small, poorly fitted or top-dose-only effect; inactive means flat fitted curve, though single readings scatter.
# Assay: Cellular viability qHTS for adrenocortical cancer (ACC) cell line SW-13 (AID 1963989); further: nearly all actives have a fitted effect of over 65% in size;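 on activity (max response): cells grown in serum-free medium with ITS supplement; on the % scale 0 is the no-effect control and ±100 the full control effect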
# Conditions: SW-13 ACC cells viability, CellTiter-Glo, 48 h; activity (max response): hits give low values
# Outline: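 SW-13 cells in ITS-supplemented serum-free DMEM were plated overnight, then exposed for 48 h at 37C to compound titrations (up to 46 uM final). Viability was read by CellTiter-Glo luminescence; four-parameter logistic fits gave IC50 and efficacy.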
# Potency means the concentration at half of the fitted maximal effect.
SMILES,Potency,activity (max response)
CN1CCC(c2c(O)cc(O)c3c(=O)cc(-c4ccccc4Cl)oc23)C1CO (configuration not stated),3.16 µM (active),–
CN(C)CCCSc1ccccc1NC(=O)/C=C/c1ccccc1,–,8.03%
C=CC(=O)Nc1cccc(Nc2nc(Nc3ccc(OCCOC)cc3)ncc2F)c1,15.8 µM (active),–
CCCCCCCCCCCCCCCCCC(=O)OCC(O)CO (configuration not stated),–,5.37%
COc1ccc(N2C(=O)N(c3c(C)cccc3Cl)Cc3cnc(Nc4ccc(C5CCN(C)CC5)cc4OC)nc32)nc1,2.24 µM (active),–
Cc1ccc(S(=O)(=O)Nc2cc(-c3ccc(C#N)s3)ccc2C)cc1,0.0447 µM (active),–

# Assay: Cellular viability qHTS for adrenocortical cancer (ACC) cell line NCI-H295R (AID 1963990); further: nearly all actives have a fitted effect of over 60% in size;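 on activity change, negative = viability loss: 0% = DMSO only wells and -100% = full killing with cytotoxic reference compound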
# Conditions: CellTiter-Glo ATP luminescence, 48 h; series mostly up to 46.1 µM; activity change, negative = viability loss: at the top concentration
# Outline: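 Luminescent ATP read-out (CellTiter-Glo, 20 min RT) after 48 h drug exposure of NCI-H295R cells; a titration up to 46 uM final. Data normalized to doxorubicin (100% inhibition) and DMSO (0%); 4-parameter fit gives IC50, max response.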
SMILES,"activity change, negative = viability loss",Potency
CC(C)(C(=O)O)c1ccc(C(O)CCCN2CCC(C(O)(c3ccccc3)c3ccccc3)CC2)cc1 (configuration not stated),5.01%,–
O=C(OCC1(COC(=O)c2cccnc2)CCCC(COC(=O)c2cccnc2)(COC(=O)c2cccnc2)C1O)c1cccnc1,-2.36%,–
O=c1oc2c(C3OCCCO3)c(O)ccc2c2c1CNCC2,-17.8%,–
OC[C@H]1O[C@@H](S[C@@H]2O[C@H](CO)[C@H](O)[C@H](n3cc(-c4cccc(F)c4)nn3)[C@H]2O)[C@H](O)[C@@H](n2cc(-c3cccc(F)c3)nn2)[C@H]1O,-8.73%,–
NS(=O)(=O)c1cc2c(cc1Cl)NC(CC1CCCC1)NS2(=O)=O (configuration not stated),-11.8%,–
COc1cc2c(cc1OC)CN(CCc1ccc(-n3nnc(-c4cc(OC)c(OC)cc4NC(=O)c4cc(=O)c5ccccc5o4)n3)cc1)CC2,-5.76% [at 0.587 µM],–
CC1(C)OC2=C(C(=O)c3ccccc3C2=O)[C@H](NCc2ccccc2)[C@@H]1O,–,3.16 µM (active)
Nc1ccc(C(=O)O)c(O)c1,-2.17%,–
C[C@@H]1N=C(N)NC(N(C)C)=N1,10.5%,–
CN1CCC[C@@H]1c1cccnc1,-3.15%,–
CC(=O)OCC(=O)[C@@]12OC(C)(C)O[C@@H]1C[C@H]1[C@@H]3C[C@H](F)C4=CC(=O)C=C[C@]4(C)[C@@]3(F)[C@@H](O)C[C@@]12C,–,inactive
O=C(Nc1ccnc(NC(=O)C2CC2)c1)c1c(Cl)cccc1Cl,–,11.2 µM (active)
Cc1cc(OCc2nnc(SC3CCCC3)n2-c2cccnc2)ccc1-c1ccc(S(C)(=O)=O)cc1,4.77%,–
CCc1cc2c(cc1N1CCC(N3CCOCC3)CC1)C(C)(C)c1[nH]c3cc(C#N)ccc3c1C2=O,-7.29% [at 20 µM],–
NS(=O)(=O)c1cc2c(cc1Cl)NC(C1CC3C=CC1C3)NS2(=O)=O (configuration not stated),-17.3%,–
CC(C)C[C@H](NC(=O)[C@H](Cc1ccccc1)NC(=O)OCc1ccccc1)C(=O)C=O,-20.9%,–

SMILES,"activity change, negative = viability loss",Potency
CCC1NC(=O)c2cc(S(N)(=O)=O)c(Cl)cc2N1 (configuration not stated),2.83%,–
COc1cc2nccc(Oc3ccc(NC(=O)c4cn(C(C)C)c(=O)n(-c5ccc(F)cc5)c4=O)cc3F)c2cc1OC,-1.29%,–
O=C1NC(=O)/C(=C/c2ccc3nccc(-c4ccncc4)c3c2)S1,–,0.631 µM (active)
O=C1Nc2nc(-c3c(O)cccc3OCC3CC3)cc([C@@H]3CCCNC3)c2CO1,–,17.8 µM (active)
CN[C@H]1CC[C@@H](c2ccc(Cl)c(Cl)c2)c2ccccc21,–,4.61 µM (active) and 8.91 µM (active)
CCC(=O)NC[C@H](Cc1ccc(OCCc2nc(-c3ccccc3)oc2C)cc1)N/C(C)=C\C(=O)c1ccc(C(F)(F)F)cc1,-3.15%,–
O=C(c1ccc(F)c(F)c1Nc1ccc(I)cc1F)N1CC(O)([C@@H]2CCCCN2)C1,–,5.62 µM (active)
NC[C@@](O)(c1ccc(Cl)cc1)c1ccc(-c2cn[nH]c2)cc1,–,10 µM (active)
CC1=C2C[C@H]3[C@@H](CC[C@@H]4C[C@H](NS(C)(=O)=O)CC[C@@]43C)[C@@H]2CC[C@@]2(C1)O[C@@H]1C[C@H](C)CN[C@H]1[C@H]2C,–,17.8 µM (active)
COc1ccc(-c2cc(=O)c3c(O)cc(O[C@@H]4O[C@H](CO[C@@H]5O[C@@H](C)[C@H](O)[C@@H](O)[C@H]5O)[C@@H](O)[C@H](O)[C@H]4O)cc3o2)cc1O,–,inactive
CCC[C@H](N[C@H]1CCc2cc(F)cc(F)c2C1)C(=O)Nc1cn(C(C)(C)CNCC(C)(C)C)cn1,–,25.1 µM (active)
O=C(/C=C/c1ccc(Cl)cc1)N1CCC2(CC1)CN(Cc1ccc(Cl)c(Cl)c1)C(=O)O2,-18.7%,–
NC(=O)c1nc(F)c[nH]c1=O,-0.265%,–
O=C(O)COC(=O)Cc1ccccc1Nc1c(Cl)cccc1Cl,-26%,–
COc1cc(N2CCC(N)CC2)ccc1Nc1ncc(Cl)c(-c2c[nH]c3ccccc23)n1,–,0.447 µM (active)
